Screening results: PubChem BioAssay, several laboratories
Mdm2 MdmX PPI: human Mdm2/MdmX binding inhibition. 330,000 tested, 3% active. inhibition, % at 8 µM. O15151+Q00987. SaOS-2 split-luciferase Mdm2/MdmX complementation, luminescence;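 active = inhibition of at least 50% at 8 µM in the primary screen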
GRIN3A LBD mod: modulators (binders) of human NR3A ligand-binding domain; NR3A LBD differential scanning fluorimetry, Tm shift; 0% = protein alone, 100% = glycine-bound protein; Tm shift relative to glycine control, % at 25 µM; 340,000 tested, 2.5% active;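 active = melting temperature shift of at least 10% of the positive control shift, at one fixed dose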
CSC inhib: blocks cancer stem cells; inhibition, % at 7.5 µM; cancer stem cell-like cells viability, luminescence; 300,000 tested, 1.1% active; in the data active = inhibition above about 75%; inconclusive = no clear call, values can overlap the other calls; tested in HMLE shEcad cells
SKKanGAS inh: blocks kanamycin growth of S. pyogenes SKKanGAS strain. BacTiter-Glo, 6 h. inhibition, % at 7.5 µM. 300,000 tested, 1.3% active. AID 1662;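 active = mean replicate score, as percent of positive control median, at least 50; inconclusive = mean below 50 but one replicate at or above 50; inactive = mean and every replicate below 50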;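 note: strain carries kanamycin resistance gene driven by streptokinase promoter and grows in 40 µg/ml kanamycin; loss of luminescence reflects streptokinase promoter inhibition or plain growth inhibition; 0% = median of DMSO wells and 100% = positive control at its reference dose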
Beta cell apopt: blocks beta cell apoptosis | INS-1E cytokine-induced death, ATP luminescence, 48 h; percent of positive-control rescue, neutral wells zero | AID 435005 | 300,000 tested, 0.8% active | protection from apoptosis, % (no concentration beside the values);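 active = Every replicate reaches about 75%, or at least half do and their mean reaches it too, limit read from the data; inconclusive = At least half of replicates reach the limit but their mean does not; inactive = Under half of replicates reach the limit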;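 note: 0% = cytokine-treated negative control wells and 100% = positive control rescue; higher means more ATP so stronger rescue from cytokine killing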
MPTP block: permeability transition pore inhibition; isolated mouse mitochondria, Ca2+ swelling absorbance, 30 min; 360,000 tested, 1.4% active; inhibition, % at 10 µM;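 active = inhibition of 50% or more, scaled per plate between neutral and stimulator controls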;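 note: 0% = DMSO wells given calcium and 100% = 1 mM EGTA wells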
Rh123 counter: membrane potential counter-screen of mitochondrial pore inhibitors. 5,000 tested, 78% active. shares compounds with MPTP block. inhibition, % at 10 µM. isolated mitochondria, Rhodamine 123 fluorescence; in the data active = inhibition above about 22%;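 note: 0% = DMSO vehicle and 100% = positive control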
MPTP swell DR: dose response confirmation of mitochondrial permeability transition pore inhibitors; AID 651561; shares compounds with MPTP block; 780 tested, 58% active; IC50, µM; isolated mitochondria swelling, absorbance; in the data active = IC50 below about 20 µM
MPTP counter DR: MPTP inhibitor counter-screen activity, dose response. shares compounds with MPTP block. isolated mitochondria counterscreen, fluorescence read-out. IC50, µM. 780 tested, 49% active. AID 651564; in the data active = IC50 below about 80 µM
Numbers without * were called inactive; i = inactive; ? = inconclusive; / = no result shown. Shown are actives, neighbours in structure and some others; about 6.9% of the full set was active somewhere.

SMILES	Mdm2 MdmX PPI	GRIN3A LBD mod	CSC inhib	SKKanGAS inh	Beta cell apopt	MPTP block	Rh123 counter	others
O=C1C=C(NC(=O)Nc2ccc(Cl)c(Cl)c2)CCC1	6	5	0	?	2	91*	98*
Cc1ccccc1Cn1c(C)nc2ccccc21	12	0	3	3	/	101*	89*
Oc1ccc(Nc2nc(-c3cccnc3)cs2)cc1	-48	-11	11	-5	-10	1	/
Cc1ccc(CNc2ncnc3cc(Cl)ccc23)cc1	8	-2	8	17	25	87*	76*
Cc1ccc(C(C)C)c(OCCNCc2ccccc2)c1	12	0	10	8	12	56*	19	MPTP swell DR=4.6*;MPTP counter DR=15*
Cn1nc(C(C)(C)C)cc1C(=O)NCc1ccc(N2CCCC2=O)cc1	6	0	18	-12	116*	95*	93*
CCc1ccccc1Nc1ccc(C(=O)O)cc1N	-13	0	/	2	-3	62*	-4	MPTP swell DR=i;MPTP counter DR=>80
Cc1nn(CC(=O)N(C)C2CCS(=O)(=O)C2)c(C)c1S(=O)(=O)N(C)C (centres undefined)	-17	0	/	/	-1	-2	/
O=C(Nc1cc(C(F)(F)F)cc(C(F)(F)F)c1)c1ccc(Cn2cc(C(F)(F)F)ccc2=O)cc1	22	2	-9	5	53	72*	25*
CCCn1c(CCNC(=O)c2ccco2)nc2ccccc21	-6	2	0	0	-1	1	/
C/C(N)=C(/C#N)C(=O)CSc1nnc(SCc2ccc(Cl)cc2)s1	-7	1	10	11	16	1	/
c1ccc(CCNc2ccnc3cc4ccccc4cc23)cc1	/	-2	/	3	/	101*	106*
c1ccc(CNCCCNCCCCNCCCNCc2ccccc2)cc1	/	1	/	/	/	84*	-2	MPTP swell DR=1.4*;MPTP counter DR=>80
CCOC(=O)c1ccc(Cl)c(NC(=O)c2ccc(-c3ccccc3)cc2)c1	36	2	-1	1	6	1	/
CCCC[C@H]1COCCS(=O)(=O)N1Cc1ccc(Br)cc1	6	-13	0	13	-8	2	/
COc1cc(CCc2ccccc2)c(C(=O)O)c(O)c1C/C=C(/C)CCC=C(C)C	18	10*	/	/	/	87*	56*
Clc1ccc(CNCC2CCCO2)c(Cl)c1 (centres undefined)	18	-1	-1	-5	-6	2	/
CCOC(=O)Cc1ccc(Nc2nc3cc(-c4ccccc4C)sc3c(=O)n2C)cc1	/	/	/	/	/	0	/
Cc1nn(-c2ccccc2)c2nc(C(Cl)(Cl)Cl)[nH]c(=O)c12	27	-1	45	?	3	68*	57*
COc1ccccc1C(=O)NCCNC(=O)c1ccc(C)nc1	19	1	-8	2	-7	0	/
O=C(Cn1c(COc2ccc(Cl)cc2)nc2ccccc21)NCC(F)(F)F	-26	0	/	-1	/	5	/
Cc1c(C(=O)NCc2ccccc2C(F)(F)F)sc(=O)n1Cc1ccc(S(=O)(=O)N(C)C)cc1	/	/	/	/	/	0	/
O=C(Nc1cccc2c1[nH]c(=O)c1ccccc12)C(F)(F)F	/	/	/	/	/	-1	/
Cc1cc(C)cc(C(=O)N(NC(=O)Nc2ccc(Cl)cc2)C(C)(C)C)c1	28	3	-4	-17	5	97*	98*
Cc1cccc(N=Cc2[nH]c3ccc(Br)c(Cl)c3c2O)c1	/	4	21	/	-14	97*	0	MPTP swell DR=7.9*;MPTP counter DR=<2.5*
SMILES	Mdm2 MdmX PPI	GRIN3A LBD mod	CSC inhib	SKKanGAS inh	Beta cell apopt	MPTP block	Rh123 counter	others
CC(C)Oc1ccc(C(=O)Nc2ccc(NC(=O)c3ccco3)c(Cl)c2)cc1	2	0	18	5	-3	-1	/
Cc1ccc(S(=O)(=O)N/N=C/c2cc([N+](=O)[O-])ccc2O)cc1[N+](=O)[O-]	9	21*	13	5	2	72*	60*
O=C(Nc1ccc(Br)cc1)c1cccc(S(=O)(=O)Nc2cnc3ccccc3c2)c1	24	41*	51	36	38	108*	74*
COC(=O)/C=C1\SC(=NC(=O)c2cccc(Cl)c2)NC1=O	-24	9	7	4	0	60*	37*
CCOC(=O)c1cnc2ccc(OC)cc2c1NCc1ccccc1	6	4	/	-3	24	2	/
CCC1CCCCN1C(=O)c1cc(COc2ccc3ncccc3c2)on1 (centres undefined)	-24	0	-4	-7	113*	104*	81*
COC(=O)C(C(C)C)N(Cc1cc(OC)cc(OC)c1)S(=O)(=O)CCl (centres undefined)	-10	2	/	/	/	0	/
COc1ccc(CCNC(=O)C2CCN(Cc3nc(-c4ccccc4C)oc3C)CC2)cc1OC	25	0	10	-7	3	82*	10	MPTP swell DR=9.7*;MPTP counter DR=23*
C=CCC1(CC=C)CCCN1C(=O)c1cc(COc2cncc(Cl)c2)on1	25	/	11	-2	/	77*	96*
O=C(Nc1nc(-c2ccccc2)cs1)C1CCCN(S(=O)(=O)c2cccc([N+](=O)[O-])c2)C1 (centres undefined)	42	-12	2	13	/	4	/
CS(=O)(=O)Cc1ccc(C(=O)NC2CCCc3ccccc32)cc1 (centres undefined)	27	-1	/	5	-4	-2	/
CC1Sc2ccc(S(=O)(=O)N3CCC(C(=O)Nc4ccc(Cl)cc4)CC3)cc2NC1=O (centres undefined)	39	10	-14	-6	113*	99*	100*
COc1ccccc1NC(=O)c1nnn(Cc2ccccc2)c1NC(=O)C(F)(F)F	-1	-5	1	8	3	74*	73*
COc1cnn(C(C)(C)C)c(=O)c1Cl	-30	2	-10	2	-3	-1	/
Cc1ccc(-c2cc(C(=O)Nc3cccnc3)[nH]n2)c(O)c1C	-15	28*	7	0	0	62*	71*
CC(C)OCCCN(C)C1CCN(S(=O)(=O)c2csc(C(N)=O)c2)CC1	12	0	3	-1	-5	-2	/
CCOc1ccc(S(=O)(=O)NCc2cccnc2)cc1NC(=O)c1ccccc1	/	1	/	/	/	0	/
